An excerpt weighted towards active compounds, which were near 1.4% of everything screened.
MCL1-BIM inh = inhibitors of human MCL1 binding to BIM-BH3 peptide | actives 0.68% (n = 320,000) | Q07820 | AID 2057 | inhibition, % at 10.9 µM | GST-MCL1 / FITC-Bim-BH3 fluorescence polarization;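 active means inhibition above the mean inhibition of all tested compounds plus 3 SD, set per campaign, cut at about 40% in these data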;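 further: higher means more loss of mP so more displacement of Bim peptide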
Target sequence (Q07820 whole entry, looked up): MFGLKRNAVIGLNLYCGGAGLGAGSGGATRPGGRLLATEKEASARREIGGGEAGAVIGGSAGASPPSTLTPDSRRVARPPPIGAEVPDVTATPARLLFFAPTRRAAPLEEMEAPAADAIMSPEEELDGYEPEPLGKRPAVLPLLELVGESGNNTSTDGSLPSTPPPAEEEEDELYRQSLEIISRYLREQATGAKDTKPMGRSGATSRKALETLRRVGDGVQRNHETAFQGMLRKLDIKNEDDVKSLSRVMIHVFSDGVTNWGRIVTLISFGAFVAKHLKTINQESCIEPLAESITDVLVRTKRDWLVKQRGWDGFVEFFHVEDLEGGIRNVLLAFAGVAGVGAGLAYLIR
GLD-1 RNA inh = GLD-1-TGE RNA interaction inhibition (C. elegans); Q17339; actives 0.44% (n = 320,000); purified GLD-1 + fluorescein TGE RNA, fluorescence polarization; inhibition, % at 5.96 µM;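 active means percent inhibition above a per-plate cutoff, the plate mean of test compounds plus 3 SD, cut at about 30% in these data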
BCLXL inh = inhibitors of human Bcl-xL | Q07817 | GST-Bcl-xL / FITC-Bim BH3 peptide fluorescence polarization | inhibition, % at 10.9 µM | actives 0.7% (n = 320,000) | AID 2129;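 active means inhibition above the mean of all tested compounds plus 3 SD, cutoff set per campaign, cut at about 30% in these data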;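 further: inhibitors lower millipolarization by displacing the labeled peptide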
Target sequence (Q07817 whole entry, looked up): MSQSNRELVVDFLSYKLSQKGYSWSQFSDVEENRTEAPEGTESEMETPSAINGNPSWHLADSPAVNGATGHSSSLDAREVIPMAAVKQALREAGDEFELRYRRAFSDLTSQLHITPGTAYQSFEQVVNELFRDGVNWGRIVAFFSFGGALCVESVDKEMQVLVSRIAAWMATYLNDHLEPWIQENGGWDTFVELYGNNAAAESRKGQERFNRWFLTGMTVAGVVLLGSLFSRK
MEX-5 binding = C. elegans MEX-5 TCR-2 RNA binding activity; Q9XUB2; MEX-5/FITC-TCR2 RNA binding, fluorescence polarization; hits give low values; activity score (negative = inhibition of binding), % at 10 µM; actives 0.38% (n = 300,000);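 active means inhibition past about -25% in most replicates, and total fluorescence under double the plate's negative control median, limit read from the data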
E coli Lon inh = inhibits E. coli Lon protease; purified E. coli Lon protease, fluorescence polarization; inhibition, % at 7.94 µM; actives 0.42% (n = 360,000); AID 602123; in the data active means inhibition above about 13%, passing the limit was not always enough
GLD1 RNA confirm = confirmation of C. elegans GLD-1 TGE RNA binding inhibitors. shares compounds with GLD-1 RNA inh. GLD-1/FL-TGE RNA fluorescence polarization, biochemical. inhibition, % at 5.96 µM. actives 10% (n = 550). AID 2459;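 active means average inhibition across triplicates above the hit cutoff set in the primary screen, cut at about 32% in these data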
Each line names hits and unclear results; the compound was inactive in the other large screens (follow-up assays come after a bar, where shown).

COc1ccc(S(=O)(=O)C(C#N)c2nc3ccccc3nc2N2CCCC(C)C2)cc1 (stereo unspecified)	MCL1-BIM inh 41.0, GLD-1 RNA inh 33.3, BCLXL inh 43.4 | GLD1 RNA confirm inactive
Cc1cccc(NC(=O)CN2C(=O)N/C(=C/c3ccc(C)o3)C2=O)c1	none
CCc1nc2ccc(C(=O)Nc3cccc(OCC(=O)N(C)C)c3)cn2c1N(CC)CCOC	none (no result: MCL1-BIM inh, GLD-1 RNA inh, BCLXL inh, MEX-5 binding)
COC(=O)[C@@]1(C(C)C)N=C(c2cc(OC)c(OC)c(OC)c2)[C@]2(O1)C(=O)N(C)c1ccc(Br)cc12	none (no result: MCL1-BIM inh, GLD-1 RNA inh, BCLXL inh, MEX-5 binding)
Cc1cc2cc(CNC(=O)C3CCCC3)ccc2n1C	GLD-1 RNA inh 37.3 | GLD1 RNA confirm inactive
CCCS(=O)(=O)c1c(S(=O)(=O)CCC)c2c(N)cccn2c1C(=O)OC	GLD-1 RNA inh 35.4 | GLD1 RNA confirm inactive
CC[C@]12CCCN3CCc4c(n(c5ccccc45)[C@](O)(C(=O)OC)C1)[C@@H]32	none (no result: MEX-5 binding)
Clc1cccc(C2Nc3cccc4cccc(c34)N2)c1Cl	none
C[C@@H]1O[C@@H](O[C@H]2[C@H](O)[C@@H](O)[C@H](Oc3c(-c4ccc(O)cc4)oc4cc(O)cc(O)c4c3=O)O[C@@H]2CO)[C@H](O)[C@H](O)[C@H]1O	none (no result: MCL1-BIM inh, BCLXL inh, MEX-5 binding)
CCOC(=O)/C=c1\s/c(=C\c2ccccc2C)c(=O)n1CC(=O)NCc1ccc2c(c1)OCO2	none
CC(C)=CCc1cc([C@@H]2CC(=O)c3ccc(O)c(CC=C(C)C)c3O2)ccc1O	GLD-1 RNA inh 43.1 | GLD1 RNA confirm inactive
COc1ccc(NC(=O)c2oc3ccccc3c2NC(=O)C2CCCO2)cc1OC (stereo unspecified)	GLD-1 RNA inh 70.3 | GLD1 RNA confirm inactive
Cc1ccc(C2c3sc(=O)[nH]c3SC3C(=O)NC(=O)C32)cc1 (stereo unspecified)	GLD-1 RNA inh 53.9, MEX-5 binding -45.7 | GLD1 RNA confirm inactive
CCc1ccc(NC(=O)C2CCCN(S(=O)(=O)c3cnc[nH]3)C2)cc1 (stereo unspecified)	GLD-1 RNA inh 61.4 | GLD1 RNA confirm inactive
Cn1nc(C2CC2)cc1NC(=O)C1(C)CCN1C(=O)c1ccccc1CCc1ccccc1 (stereo unspecified)	none (no result: MCL1-BIM inh, GLD-1 RNA inh, BCLXL inh, MEX-5 binding)
CCOC(=O)Cc1nn(Cc2nc(-c3ccc(C#N)cc3)cs2)c(=O)c2ccccc12	none
CCOC(=O)C1=C(O)c2ccccc2C(=O)/C1=C\c1ccc(C)cc1	MCL1-BIM inh 43, GLD-1 RNA inh 57, BCLXL inh 37 (no result: MEX-5 binding) | GLD1 RNA confirm inactive
Cc1ccc(S(=O)(=O)NN=Cc2ccco2)cc1	none (no result: MCL1-BIM inh, GLD-1 RNA inh, BCLXL inh, MEX-5 binding)
COc1ccc(NC(=O)c2cc(=O)c3ccccc3o2)cn1	MCL1-BIM inh 48.3, GLD-1 RNA inh 41.5, BCLXL inh 44.2 | GLD1 RNA confirm inactive
COc1ccc(OC)c(CN2C(=O)c3ccccc3C2c2nnnn2-c2ccc3c(c2)OCCO3)c1 (stereo unspecified)	none (no result: MCL1-BIM inh, GLD-1 RNA inh, BCLXL inh, MEX-5 binding)
Cc1ccc(Cn2cc(CN3CC(N4CCCC4)CS3(=O)=O)nn2)cc1 (stereo unspecified)	none (no result: MCL1-BIM inh, GLD-1 RNA inh, BCLXL inh, MEX-5 binding)
COc1ccc(C2=CC3=C(Br)C(=O)C(C)(O)C(=O)C3=CO2)cc1 (stereo unspecified)	none
Cc1nc2c(OCCC3CCCCC3)cccn2c1N(C)C(=O)CCC1CCCC1	none (no result: MCL1-BIM inh, GLD-1 RNA inh, BCLXL inh, MEX-5 binding)
O=Cc1ccc(N2CCCC2)c([N+](=O)[O-])c1	none
C=CCn1c(=NC(=O)c2ccc(S(=O)(=O)N3CCCc4ccccc43)cc2)sc2cc(S(N)(=O)=O)ccc21	none
C=CCNC(=O)/C(C#N)=C/c1c(N2CCN(c3ccc(OC)cc3)CC2)nc2c(C)cccn2c1=O	GLD-1 RNA inh 33 | GLD1 RNA confirm inactive
CC1CCCN(C(c2ccccc2)c2sc3ncnn3c2O)C1 (stereo unspecified)	none
O=C(Nc1sc2c(c1C(=O)O)CCC2)c1ccccc1	GLD-1 RNA inh 49 | GLD1 RNA confirm inactive
CC(C)CCn1c(Cl)nc2c1c(=O)n(C)c(=O)n2C	GLD-1 RNA inh 31 | GLD1 RNA confirm inactive
CC(=O)Nc1ccc(N2C(=O)c3cccc(NC(C)=O)c3C2=O)cc1	GLD-1 RNA inh 51.2 | GLD1 RNA confirm inactive
CC(C)CCN(C(=O)CCCSc1nc2ccccc2[nH]1)c1c(N)n(Cc2ccccc2)c(=O)[nH]c1=O	GLD-1 RNA inh 47 | GLD1 RNA confirm 65
COC(=O)c1cc2c(=O)n3ccccc3nc2n(Cc2cccnc2)c1=N	none (no result: E coli Lon inh)
OC[C@@H]1CN(CCN2CCOCC2)C[C@H](n2cnc3c(N4CCCC4)ncnc32)O1	none (no result: MCL1-BIM inh, GLD-1 RNA inh, BCLXL inh, MEX-5 binding)
Cc1cccc(S(=O)(=O)C(C#N)c2nc3ccccc3nc2N2CC(C)OC(C)C2)c1 (stereo unspecified)	MEX-5 binding inconclusive
Nc1nc(-c2ccccc2)c(N=Nc2ccccc2Cl)s1	GLD-1 RNA inh 159 | GLD1 RNA confirm inactive
Cc1ccccc1-c1nc2sc(C)c(C)c2c(=O)o1	none
Cc1ccc(-c2nc(-c3ccncc3)no2)cc1C	GLD-1 RNA inh 37.2 | GLD1 RNA confirm inactive
N#CC1=C(N)Oc2c(oc(CO)cc2=O)C1c1ccccc1[N+](=O)[O-] (stereo unspecified)	GLD-1 RNA inh 37, BCLXL inh 38 | GLD1 RNA confirm inactive
COCCn1c(=NC(=O)c2ccc(S(=O)(=O)N3CCCc4ccccc43)cc2)sc2cc(S(C)(=O)=O)ccc21	GLD-1 RNA inh 31.8 | GLD1 RNA confirm inactive
Cc1cc2cc(CNC(=O)c3ccc(Br)o3)ccc2n1C	GLD-1 RNA inh 38.3 | GLD1 RNA confirm inactive
CCOC(=O)c1c(-c2ccccc2)oc2cc(CN(C)C)c(O)c(CN(C)C)c12	MCL1-BIM inh 49, GLD-1 RNA inh 37, BCLXL inh 35 | GLD1 RNA confirm inactive
CCOC(=O)CNc1c(-c2ccc(OC)cc2)nc2ccc(Cl)cn12	GLD-1 RNA inh 37 | GLD1 RNA confirm inactive
CCOc1ccc(S(=O)(=O)Nc2nc3ccc(OC)cc3s2)cc1	GLD-1 RNA inh 39.3 | GLD1 RNA confirm inactive
O=C(O)Cn1ccc2cc(S(=O)(=O)N3CCCCC3)ccc21	none (no result: MCL1-BIM inh, GLD-1 RNA inh, BCLXL inh, MEX-5 binding)
COc1cccc(C#CC2=CC(=O)CC(C)(C)C2)c1	none (no result: MCL1-BIM inh, GLD-1 RNA inh, BCLXL inh, MEX-5 binding)
O=c1c2cccc(Cl)c2nc2n1Cc1ccccc1-2	GLD-1 RNA inh 41.7 | GLD1 RNA confirm inactive
CC1(C(=O)NS(=O)(=O)C2CC2)CCCN(C(=O)c2cc3ccccc3s2)C1 (stereo unspecified)	none (no result: MCL1-BIM inh, GLD-1 RNA inh, BCLXL inh, MEX-5 binding)
CC(=O)[C@@H]1[C@@H]2C(=O)N(C3CCCCC3)C(=O)[C@@H]2C2c3ccccc3C=CN21 (stereo partly specified)	GLD-1 RNA inh 32 (no result: E coli Lon inh) | GLD1 RNA confirm 37
Cc1ccc2c(ccc[n+]2CC(=O)c2ccccc2)c1	none
CCCC1NC(=O)c2cccnc2-n2c1nc1ccc(C)cc1c2=O (stereo unspecified)	none (no result: MCL1-BIM inh, GLD-1 RNA inh, BCLXL inh, MEX-5 binding)
Cc1ccc(-c2csc(N3CCN(CCCn4c(C(F)(F)F)nc5ccccc54)CC3)n2)cc1	GLD-1 RNA inh 40 | GLD1 RNA confirm inactive
O=[N+]([O-])c1ccc2nc(NN=Cc3ccc(O)cc3)sc2c1	none (no result: MCL1-BIM inh, GLD-1 RNA inh, BCLXL inh, MEX-5 binding)
O=C(CSc1n[nH]c(=O)[nH]c1=O)Nc1cccc(S(=O)(=O)N2CCOCC2)c1	none
Cc1cccnc1C1=NOC(Cc2ccccc2)C(=O)N1CCOc1ccc(F)cc1 (stereo unspecified)	none (no result: MCL1-BIM inh, GLD-1 RNA inh, BCLXL inh, MEX-5 binding)
CCCNC(=O)c1cc(C2CCCCN2C(=O)c2cc(OC)c(C)c(OC)c2)on1 (stereo unspecified)	none (no result: MCL1-BIM inh, GLD-1 RNA inh, BCLXL inh, MEX-5 binding)
COc1ccccc1NC(=O)/C(C#N)=C/c1ccncc1	none
Cc1cc2cc(CNC(=O)CCC(=O)O)ccc2n1C	none
